Test results: PubChem BioAssay (NCI)
The panel holds about 83,000 compounds, 20% with a hit somewhere; the sample as a whole holds those more often.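 Single-dose data. Exposure time 48 hours. Values below 10 considered active.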 Activity calls are given as the source filed them.

System: UACC-62 melanoma
Assay: NCI-60 one-dose screen, 48 h (100 = growth as untreated, 0 = no growth, -100 = all killed)
Settings: 10 µM unless noted
Procedure: Growth inhibition of the UACC-62 human tumor cell line is measured as a screen for anti-cancer activity. Cells are grown in 96 well plates and exposed to the test compound for 48 hours. Compounds are tested at a single concentration, which is 10^-5 M for most compounds. The reported endpoint is percent growth (GI% or GIPRCNT), where numbers from 0 - 100% represent growth inhibition, and numbers from -100% - 0 represent cell death. For example, a value of 40 represents 60% growth inhibition. A value of 0 means no net growth occurred over the course of the experiment. A value of -40 indicates 40% of cells at the beginning of the experiment died by the end of the experiment. A value of -100 means all cells are dead at the end of the experiment.
NCI-60 Human Tumor Cell Lines Screen was performed using the standard one-dose NCI protocol, which is described in more detail at https://dtp.cancer.gov/discovery_development/nci-60/default.htm.
Compounds with GIPRCNT values below 10 were considered active. Activity score was based on GIPRCNT using the following formula: […]
Score is 0 for GIPRCNT values of 100 or above, 50 for GIPRCNT values of 0, and 100 for GIPRCNT values of -100.

Compound | growth
Nc1nc2ccccc2c2c(=O)c3cc(Cl)ccc3sc12 | 93.4% (inactive)
O=c1oc2ccccc2cc1-c1nn(-c2ccccc2)cc1-c1nn[nH]n1 | 93.3% (inactive)
COC1C(O)CC(OC2CC(OC3CC(O[C@@H]4C(=O)c5c(cc6cc(OC7CC(OC8CC(O)C(O)C(C)O8)C(O)C(C)O7)c(C)c(O)c6c5O)CC4[C@H](OC)C(=O)O)OC(C)C3O)OC(C)C2O)OC1C (stereo not given in full) | -0.0213% (active)
N#Cc1ccc(/C=C/c2cn(-c3ccccc3)nc2-c2cccc([N+](=O)[O-])c2)cc1 | 77% (inactive)
O=C(Nc1cccnc1Nc1ccccc1)c1cn(Cc2cccc(Oc3ccccc3)c2)nn1 | 32.8% (inactive)
Cc1ccc(NC(=O)c2cc3ccccc3cc2O)c(C)c1 | 66.1% (inactive)
O=[N+]([O-])c1ccccc1Nc1ccc2ccccc2c1 | 79.5% (inactive)
N#CC1=C(N)Oc2c(sc3c(F)cccc23)C1c1ccc([N+](=O)[O-])cc1 (stereo not given) | -75.6% (active)
c1ccc(Nc2nc3c(s2)CCc2c[nH]cc2-3)nc1 | 92.1% (inactive)
CC(O)CNC(Cc1ccccc1)c1ccc2c(c1)OCO2 (stereo not given) | 91.4% (inactive)
CC1(C)N=C(N)N=C(N)N1c1cc(Cl)ccc1Cl | 88.7% (inactive)
N#C/C(=C\c1ccc(-c2cccc(Cl)c2)o1)C(=O)Nc1ncc(Cc2ccc(Cl)cc2)s1 | 43% (inactive)
O=C(Nc1ccccc1O)c1ccc(CNc2ccnc(C(F)(F)F)c2)cc1 | 32.8% (inactive)
COc1cc(-c2ccc[nH]2)[nH]c1/C=C1\N=C(C)C(CC(=O)OCC(C)(C)C)=C1C | -82.6% (active)
c1cc(OCCN2CCCCCC2)ccc1CNc1ccc2nc(CCC3CCCCC3)[nH]c2c1 | 83.9% (inactive)
COc1ccc(C/C(C)=C(\c2ccc(O)cc2)c2ccc(OCCN3CCCCC3)cc2)cc1 | 90.5% (inactive)
COc1ccc2cc(C(=O)N3CCC([C@@H](C)C(=O)NCc4ccc5c(c4)OCO5)CC3)[nH]c2c1 | 43.7% [50 µM] (inactive)
CN1C(=O)N2CN3CCCN(C3)CN3C(=S)NC1C23 (stereo not given) | 101% (inactive)
c1ccc(Cn2cc3c(c2-c2ccccc2)CCc2cnoc2-3)cc1 | 43.1% (inactive)
COc1ccc(/C=C(/C(=O)N2CCNCC2)c2cc(OC)c(OC)c(OC)c2)cc1O | 32.5% (inactive)

Compound | growth
CS(=O)(=O)Nc1cc(-c2ccc3ncnc(Nc4ccc5c(cnn5Cc5ccccc5F)c4)c3c2)cnc1Cl | 19.4% (inactive)
O=C(/C=C/c1ccccc1Cl)c1cccc(OCCCCOc2cccc(C(=O)/C=C/c3ccccc3Cl)c2)c1 | 85.5% (inactive)
CSc1ccc2c3c(n(CCCn4ccnc4)c(=O)c2c1)-c1ccccc1C3=O | 19.8% (inactive)
CSc1ccc2c3c(n(C[C@H](O)CO)c(=O)c2c1)-c1ccccc1C3=O | 37.5% (inactive)
COc1ccc(/C=N/Nc2c3ccccc3nc3ccccc23)cc1 | 91.1% (inactive)
Cc1cc(C)c2c(c1)N(C)c1ncnc(-n3c(C)nc4cc(C)ccc43)c1CC2C (stereo not given) | 31.6% (inactive)
COC(=O)c1c2c(c[n+]([O-])c1C)C(=O)C=C(NCc1ccccc1)C2=O | -81.3% (active)
O=C(/C=C/c1ccccc1)c1ccc(-n2cc(CN3CCN(c4cc5c(cc4F)c(=O)c(C(=O)O)cn5C4CC4)CC3)nn2)cc1 | 73.8% (inactive)
CC/C(=C(\c1ccc(Cl)cc1)c1ccc(OCCN2CCCCC2)cc1)c1ccc(O)cc1 | 71% (inactive)
Cc1nc2sc(C(=O)Nc3cccc4ccccc34)c(N)c2cc1C(=O)c1ccccc1 | 33.4% (inactive)
Cc1ccc(OCCOCCOCCOc2ccc(C)n(O)c2=S)c(=S)n1O | 15.6% (inactive)
NCCCNc1nc2ccccc2c2c(=O)c3cc(Cl)ccc3sc12 | -6.22% (active)
O=C1O[C@@H](c2ccccc2Cl)[C@@H]2c3cc4c(cc3CCN12)OCO4 | 78.7% (inactive)
COc1cc(OC)c2c(=O)c3c(CC=C(C)C)cc(OC)c(O)c3oc2c1 | 75.2% (inactive)
Cc1cn(C)cn1 | 105% (inactive)
Cc1nn(C)c2ncnc(N/N=C/c3cccc(O)c3O)c12 | -8.29% (active)
CNC(=O)c1cc(Oc2ccc3c(c2)sc2nc(-c4ccc(NC(=O)[C@@H](NC(=O)OC)C(C)C)cc4)cn23)ccn1 | 42.9% (inactive)
CCOC(=O)C#Cc1c(C(=O)OCC)nnn1[C@@H]1O[C@H](COC)[C@@H](OC)[C@H]1OC | 93.8% (inactive)
C=CC(=O)Nc1cccc(Oc2nccc(Nc3nnc(-c4ccc(Br)cc4)s3)n2)c1 | 87.6% (inactive)
Nc1cc(C(=O)O)cc(-n2c(O)c(C=C3N=c4ccccc4=N3)sc2=S)c1 | 86.7% (inactive)
